Assay outcomes as filed in PubChem BioAssay.
CCHF vOTU inh = CCHFV vOTU protease inhibitors, primary screen, biochemical, Pep-AMC substrate, fluorescence; inhibition, % at 11.5 µM; 370,000 compounds, 0.55% hits; in the data active = inhibition above about 30%
RecA splice inh = Mtb RecA intein splicing inhibitors, primary screen, biochemical, fluorescence, HTS. cell-free RecA intein splicing. AID 2221, 2009. inhibition, % (no concentration beside the values). 290,000 compounds, 0.75% hits. Protein RecA (Mycobacterium tuberculosis (strain ATCC 25618 / H37Rv)), P9WHJ3; in the data active = inhibition above about 30%
Target sequence (P9WHJ3 whole entry, looked up, canonical isoform): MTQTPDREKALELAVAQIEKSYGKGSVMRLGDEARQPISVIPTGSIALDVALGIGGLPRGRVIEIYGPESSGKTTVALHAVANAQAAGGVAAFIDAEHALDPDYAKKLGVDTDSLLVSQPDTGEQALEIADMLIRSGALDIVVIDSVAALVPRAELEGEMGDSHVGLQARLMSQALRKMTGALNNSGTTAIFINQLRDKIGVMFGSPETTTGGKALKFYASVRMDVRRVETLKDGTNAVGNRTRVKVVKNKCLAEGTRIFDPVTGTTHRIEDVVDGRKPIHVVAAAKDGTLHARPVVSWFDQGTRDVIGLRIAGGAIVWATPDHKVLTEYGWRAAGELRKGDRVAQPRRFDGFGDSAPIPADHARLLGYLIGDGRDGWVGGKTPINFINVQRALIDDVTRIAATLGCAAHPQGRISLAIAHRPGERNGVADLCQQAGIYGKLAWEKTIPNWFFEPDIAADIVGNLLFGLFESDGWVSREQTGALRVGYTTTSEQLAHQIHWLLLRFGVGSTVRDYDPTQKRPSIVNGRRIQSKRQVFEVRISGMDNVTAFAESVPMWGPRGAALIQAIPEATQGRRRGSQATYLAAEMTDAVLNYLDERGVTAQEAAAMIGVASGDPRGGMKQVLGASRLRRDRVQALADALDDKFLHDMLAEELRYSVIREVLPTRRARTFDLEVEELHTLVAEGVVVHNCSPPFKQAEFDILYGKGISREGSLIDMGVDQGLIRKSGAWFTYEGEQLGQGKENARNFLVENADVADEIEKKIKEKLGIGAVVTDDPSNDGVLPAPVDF
BJeLR lethal = MLPCN primary cell-based screen for lethality selective to Ras in HRASV12 cells; BJeLR (HRASV12) viability, CellTiter-Glo ATP luminescence, 48 h; 300,000 compounds, 0.17% hits; inhibition, % (concentration not given with the values); in the data active = inhibition above about 50%
Sa ugtP lethal = growth inhibition of ugtP-null S. aureus, primary screen, RN4220 ugtP deletion, OD600; 16 h; growth inhibition, % (concentration not given with the values); 330,000 compounds, 0.54% hits; in the data active = growth inhibition above about 68%
Mtb hypoxia inh = PubChem AID 1159583 | 300,000 compounds, 0.1% hits | M. tuberculosis hypoxia-regulated fluorescent reporter, fluorescence | fluorescence inhibition, % (no concentration beside the values); in the data active = fluorescence inhibition mostly above about 23%, no sharp cut-off; inactive = mostly below about 17%
Sa RN4220 lethal = growth inhibition of S. aureus RN4220, primary screen, OD600; 16 h; inhibition, % (concentration not given with the values); 330,000 compounds, 0.33% hits; in the data active = inhibition above about 85%
Each line names hits and unclear results; the compound was inactive in the other large screens. Hits are enriched below; roughly 1.6% of the tested compounds scored in any of these assays.

COC(=O)C1=C(c2ccc(F)cc2OCc2ccccc2)CC2CCC1N2C(=O)NCCOc1ccc(OC)cc1 (configuration not stated)	none (no result: CCHF vOTU inh, RecA splice inh, BJeLR lethal)
O=C(Oc1cccc(OC(=O)c2ccco2)c1)c1ccco1	RecA splice inh 49.3
C#CCOCCOCCOCCNc1nc(N2CCN(C(=O)CCCCCCCCCCNC(=O)C(CCCCN)n3cc(CCCC(=O)O)nn3)CC2)nc(N2CCN(C(=O)CCCCCCCCCCNC(=O)C(C(C)O)n3cc(C)nn3)CC2)n1 (configuration not stated)	none (no result: CCHF vOTU inh, RecA splice inh, BJeLR lethal)
CC(C)C(C(=O)N1CCNCC1)n1cc(CCO)nn1 (configuration not stated)	none (no result: CCHF vOTU inh, RecA splice inh, BJeLR lethal)
CC1(C)N=C(SCC(=O)Nc2ccc(Cl)cc2)C(c2ccc(Cl)cc2)=N1	RecA splice inh 44.4
COc1ccc(NC(=S)NC(=O)/C=C/c2ccccc2)cc1	none
C=CCOC(Cn1ccnc1)c1ccc(Cl)cc1Cl (configuration not stated)	none (not shown: RecA splice inh, BJeLR lethal, Mtb hypoxia inh)
C=C1C2CCC3C(OC(C)=O)[C@@]2(CC(O)[C@@]2(O)C1CC(O)C2(C)C)C[C@@]3(C)O (some centres not stated)	none (no result: CCHF vOTU inh, RecA splice inh, BJeLR lethal)
Cc1cccc(C2(c3cccc(C)c3)OC(=O)c3ccccc32)c1	Sa ugtP lethal 82.2
N#Cc1ccc(/C=C/C(=O)c2ccccc2)cc1	Mtb hypoxia inh 36.2
CC1OC(OC2CC[C@@]3(C)C(CC[C@]4(C)C3C=CC3=C5CC(C)(C)CC[C@]5(CO)C(O)C[C@]34C)[C@]2(C)CO)C(O)C(OC2OC(CO)C(O)C(O)C2O)C1O (some centres not stated)	none (no result: CCHF vOTU inh, RecA splice inh, BJeLR lethal)
COc1ccc(OCC(=O)NC(=S)Nc2ccc(N3CCOCC3)c(Cl)c2)cc1	Mtb hypoxia inh 38.1 (no result: CCHF vOTU inh)
CSc1ccc(C(c2c(C(=O)O)[nH]c3ccccc23)c2c(C(=O)O)[nH]c3ccccc23)cc1	none
Nc1ccc(N2CCN(c3ccc(F)cc3)CC2)cc1	none
O=C(C1=CC(c2ccc(C(F)(F)F)cc2)CC(OCCCCO)O1)N1CCN(Cc2ccc3c(c2)OCO3)CC1 (configuration not stated)	none (no result: CCHF vOTU inh, RecA splice inh, BJeLR lethal)
Cn1c2ccccc2c2cc(C(=O)NNC(=O)CCl)sc21	RecA splice inh 32.7
CC(C)CN1CCC(=O)N(C(COc2ccccc2)Cc2ccccc2)CC1 (configuration not stated)	none (no result: CCHF vOTU inh, RecA splice inh, BJeLR lethal)
c1ccc(-c2nc(N3CCCCCC3)nc(-n3ccnc3)n2)cc1	RecA splice inh 45.9 (not shown: Mtb hypoxia inh)
C/C(=N\Nc1ccc2nncn2n1)c1ccccn1	BJeLR lethal 62.5 (no result: Sa ugtP lethal, Mtb hypoxia inh, Sa RN4220 lethal)
COC(=O)c1ccc(-n2c(C)cc(C(=O)CCl)c2C)cc1	RecA splice inh 34.7
O=C(Oc1cccc(-n2cnnn2)c1)c1ccco1	RecA splice inh 43.0 (no result: Mtb hypoxia inh)
O=C(NCCN1CCCC1)c1ccccc1Cl	none
NC(=O)C1CC2(CC(c3cccc(NC(=O)C4CCC(=O)N4)c3)=NO2)CN1C(=O)Cc1ccc([N+](=O)[O-])cc1 (configuration not stated)	none (no result: CCHF vOTU inh, RecA splice inh, BJeLR lethal)
Cc1ccc(S(=O)(=O)NC(CCCCN)C(=O)CCl)cc1 (configuration not stated)	none (no result: CCHF vOTU inh, RecA splice inh, BJeLR lethal)
Cc1ccc(C)c(-c2ccc(=O)n(Cc3cccc(Br)c3)n2)c1	RecA splice inh 30
CCOC(=O)C1=C(c2ccccc2)O/C(=C(/C#N)C(F)(F)F)S1	RecA splice inh 42 (no result: CCHF vOTU inh, Sa ugtP lethal, Mtb hypoxia inh, Sa RN4220 lethal)
Oc1[nH]c2ccc(Br)cc2c1N=NC(=S)Nc1ccc(F)cc1	Sa ugtP lethal 99.7, Sa RN4220 lethal 99.1
CN(C)C(=O)N1CCN(S(=O)(=O)c2ccc3ccccc3c2)CC1	none (no result: RecA splice inh)
NC(=O)c1oc2ccccc2c1NC(=O)c1nc2ccccc2s1	none (no result: Mtb hypoxia inh)
C=C(C)C(O)CC/C(C)=C/Cc1c(O)ccc(C(=O)/C=C/c2ccc(O)cc2)c1O (configuration not stated)	Sa ugtP lethal 90.7, Sa RN4220 lethal 98.6 (no result: RecA splice inh, BJeLR lethal, Mtb hypoxia inh)
CC1CN(C(C)CO)C(=O)Cc2cc(NS(=O)(=O)c3cn(C)cn3)ccc2OC1CN(C)C(=O)Nc1ccc(F)cc1 (configuration not stated)	none (no result: CCHF vOTU inh, RecA splice inh, BJeLR lethal)
O=C(COC(=O)C1CC2CCCC(C1)C2=O)Nc1ccc(F)c(Cl)c1 (configuration not stated)	Mtb hypoxia inh 22.0 (no result: RecA splice inh, BJeLR lethal)
CC(C)(C)OC(=O)CC1CC=CCC(CC(=O)NC(CO)Cc2ccccc2)C(=O)NC(Cc2ccccc2)COC1=O (configuration not stated)	none (no result: CCHF vOTU inh, RecA splice inh, BJeLR lethal)
CCCCN(C(=O)CCC(=O)Nc1cc(C)on1)C(C(=O)NC1CCCC1)c1ccc(OCC)cc1 (configuration not stated)	CCHF vOTU inh 37.5
Cc1cc(Br)cn2c(Cc3ccccc3C(F)(F)F)c(-c3ccccc3)nc12	none (no result: RecA splice inh, BJeLR lethal, Sa ugtP lethal, Mtb hypoxia inh, Sa RN4220 lethal)
COc1cc(OC)cc(-c2nnc(Sc3ccc(C=O)cc3[N+](=O)[O-])o2)c1	RecA splice inh 51.8 (no result: CCHF vOTU inh, Sa ugtP lethal, Mtb hypoxia inh, Sa RN4220 lethal)
O=C(Nc1nnc(-c2ccccc2)o1)c1nc2ccccc2s1	Sa ugtP lethal 98.1, Sa RN4220 lethal 97.9
CCC(C)(C)c1ccc(OCCCC[n+]2ccc(C)cc2)c(C(C)(C)CC)c1	Sa ugtP lethal 100, Sa RN4220 lethal 100 (not shown: Mtb hypoxia inh)
COc1ccccc1NC(=S)NC(=O)/C=C/c1cccs1	Sa ugtP lethal active
Cc1ccc(C(C)C)c(OCc2ccc(C(=O)NN=Cc3ccc(O)c(O)c3)cc2)c1	Sa ugtP lethal 99.7 (no result: CCHF vOTU inh, RecA splice inh, BJeLR lethal)
OCC(O)C(O)C(OC1OC(CO)C(O)C(O)C1O)C(O)CO (configuration not stated)	none (no result: CCHF vOTU inh, RecA splice inh, BJeLR lethal)
CCCC(=O)NC(=S)Nc1ccc(NC(=O)c2cccs2)cc1	none (not shown: Mtb hypoxia inh)
O=C(Oc1cc(=O)oc2c1c(=O)n1c3c(cccc23)CC1)c1ccccc1	Sa ugtP lethal 82.1
O=C(/C=C/c1ccccc1)c1ccc2c3c(cccc13)CC2	RecA splice inh 33.9
Cc1ccc(S(=O)(=O)N[C@@H](CCCCN)C(=O)CCl)cc1	RecA splice inh 50 (no result: Sa ugtP lethal, Mtb hypoxia inh, Sa RN4220 lethal)
CCOc1ccccc1C1C(C(=O)Nc2ccccc2OC)=C(C)Nc2nnnn21 (configuration not stated)	none (no result: Mtb hypoxia inh)
O=C(/C=C/c1cccc(C(F)(F)F)c1)Nc1cccc(C(F)(F)F)c1	Sa ugtP lethal 99.6, Sa RN4220 lethal 99.9
O=C(O)CC1S/C(=N/N=Cc2ccc(-c3ccc(Cl)c([N+](=O)[O-])c3)o2)NC1=O (configuration not stated)	none (no result: CCHF vOTU inh, RecA splice inh, BJeLR lethal)
CC(=O)C1CCC2C3C=CC4=CC(=O)CC[C@@]4(C)C3CC[C@]12C (some centres not stated)	none (no result: CCHF vOTU inh, RecA splice inh, BJeLR lethal)
COc1ccccc1-c1c(C)oc2cc(OC(=O)c3ccco3)ccc2c1=O	RecA splice inh 30.6
CN(CC(=O)Nc1ccc(Cl)c(C(F)(F)F)c1)CC(=O)NC1CCCCC1	none (no result: CCHF vOTU inh, RecA splice inh, BJeLR lethal)
Oc1ccc(NCc2ccccc2OCc2ccccc2F)cc1	none (no result: Mtb hypoxia inh)
Oc1c(Br)cc(C=NNc2ccc(Cl)nn2)cc1Br	none (no result: CCHF vOTU inh, RecA splice inh, BJeLR lethal)
CC(=O)OCCNc1cc(Sc2nc3ccccc3[nH]2)c2nonc2c1[N+](=O)[O-]	none (not shown: Mtb hypoxia inh)
O=C(CCCCCCC(=O)Nc1ccccc1)NO	BJeLR lethal 72.4
O=C(Oc1cc(=O)oc2c1c(=O)n1c3c(cccc23)CC1)c1ccc(F)cc1	none (no result: Sa ugtP lethal, Mtb hypoxia inh, Sa RN4220 lethal)
CCC(=Cc1ccccc1)c1cccc2[nH]c3c(OC)cccc3c12	Sa ugtP lethal 97 (no result: CCHF vOTU inh, RecA splice inh, BJeLR lethal)
CCCCCCCCC[n+]1cccc2c3ccccc3ccc21	Sa ugtP lethal 100.2, Sa RN4220 lethal 100.1 (no result: CCHF vOTU inh)
CC[n+]1c(/C=C/C=C/c2ccc(N(C)C)cc2)sc2ccccc21	Sa ugtP lethal 81.8, Sa RN4220 lethal 88.4
